The values that follow come from PubChem BioAssay (NCI).

Compounds without any hit were thinned out: in the full panel of roughly 79,000, 15% have a hit. Values without a mark were called inactive. Active and inactive are the calls of the source. Cut-off read from the data, not from the text of the source: active = growth inhibition above about 70%; inactive = the rest.

A short description of assay [1]: NCI Yeast Anticancer Drug Screen. Data for the rad50 strain (AID 155).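 Note: 0% = growth of vehicle-only cultures of the same strain.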 Conditions: S. cerevisiae rad50 strain growth inhibition; at 50.0 µM; hits give high values. Put shortly: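 A DNA repair-deficient yeast mutant serves as the test organism; compound-induced growth inhibition is calculated against vehicle-treated cells.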
Assay [2] in a line: NCI Yeast Anticancer Drug Screen. Data for the mec2-1 strain (AID 157). Conditions: S. cerevisiae mec2-1 strain, at 50.0 µM, hits give high values. Put shortly: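 Vehicle-treated cultures served as reference for growth inhibition of compound-exposed mec2-1 yeast.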
The nature of assay [3]: NCI Yeast Anticancer Drug Screen. Data for the sgs1 mgt1 strain (AID 161).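 Note: 0% = growth of cultures given vehicle only.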 Conditions: S. cerevisiae sgs1 mgt1 strain, at 50.0 µM, hits give high values. Put shortly: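 Genetically altered yeast, compound exposure, growth inhibition relative to vehicle.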
Assay [4] in a line: NCI Yeast Anticancer Drug Screen. Data for the cln2 rad14 strain (AID 165).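 Note: 0% = growth equal to vehicle treated cultures.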 Conditions: S. cerevisiae cln2 rad14 strain, at 50.0 µM, hits give high values. In outline:
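Each compound was tested on cln2 rad14 yeast. Inhibition of growth was calculated against vehicle-exposed controls.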

Assay [5] in a line: NCI Yeast Anticancer Drug Screen. Data for the bub3 strain (AID 167). Conditions: S. cerevisiae bub3 mutant strain, at 50.0 µM, hits give high values. Put shortly: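 Inhibition values come from growth of compound-treated mutant yeast normalised to vehicle-treated controls.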
Assay [6] is described as follows: NCI Yeast Anticancer Drug Screen. Data for the mlh1 rad18 strain (AID 175). Conditions: S. cerevisiae mlh1 rad18 strain growth inhibition; at 50.0 µM; hits give high values. In outline:
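Vehicle-treated cultures served as the reference for growth inhibition in a yeast strain carrying DNA damage repair alterations exposed to each compound.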

With `COc1ccc(C)cc1NC(=S)C#N`, the growth inhibition is 12.6% in assay [1]; -1.2% in assay [2]; -0.15% in assay [3]; -18.6% in assay [4]; 1.3% in assay [5]; -44.9% in assay [6].
As for `Cc1ccc(OCC2OC(n3cnc4c(Cl)nc(Cl)nc43)CC2Oc2ccc(C)cc2)cc1` (centres undefined), the growth inhibition was -20.4% in assay [1]; -21.6% in assay [2]; 23.1% in assay [3]; 7.45% in assay [4]; 27.4% in assay [5]; -33.5% in assay [6].
Regarding `CC1(C)S[C@H](CN)N[C@H]1C(=O)OC(c1ccccc1)c1ccccc1`, the growth inhibition in assay [1] is -4.3%; in assay [2], -13.4%; in assay [3] it was 5.25%; in assay [4], -1%; in assay [5] it was -11.2%; in assay [6] it was -31.9%.
Regarding `COc1cc2oc3c(c(=O)c2c(O)c1/C=C/C(C)C)CCC(C)(C)Oc1cc(O)ccc1-3`, the growth inhibition is 22.6% in assay [1]; 11.1% in assay [2]; 49% in assay [3]; 47.3% in assay [4]; 39.5% in assay [5]; -26.4% in assay [6].
On to `CC(=Nc1ccncc1)C(C)=Nc1ccncc1`, for which the growth inhibition is 89.7% (active) in assay [1]; 93.6% (active) in assay [2]; 89.8% (active) in assay [3]; 88.8% (active) in assay [4]; 89.8% (active) in assay [5]; 88.7% (active) in assay [6].
Consider `Cc1ccc(OCC2OC(n3cnc4nc(Cl)nc(Cl)c43)CC2Oc2ccc(C)cc2)cc1` (centres undefined), for which the growth inhibition in assay [1] was 36%; in assay [2], 12.4%; in assay [3] it was 50.5%; in assay [4], 50.2%; in assay [5] it was 57.6%; in assay [6] it was 15.2%.
As to `CC1C2(C)OC(=N)C(C#N)(C(c3cccc([N+](=O)[O-])c3)O2)C1(C#N)C#N` (centres undefined), the growth inhibition in assay [1] was 8.15%; in assay [2], 1.55%; in assay [3] it was -13.6%; in assay [4], 0.15%; in assay [5], -10.4%; in assay [6], -9.1%.
Take `O=C1NC(N/N=C\C(O)C(O)C(O)C(O)CO)=N/C1=C\c1ccc(Cl)cc1` (centres undefined): the growth inhibition in assay [1] was 23.6%; in assay [2], 30.6%; in assay [3], 25.8%; in assay [4] it was 26.9%; in assay [5], 24.4%; in assay [6], 17.6%.
Consider `N#Cc1c(N)oc(-c2cccc([N+](=O)[O-])c2)c1C#N`, for which the growth inhibition in assay [1] was 24.6%; in assay [2] it was 28.9%; in assay [3], -19.9%; in assay [4], 10.8%; in assay [5], -6.3%; in assay [6], -16.9%.
Take `CC1CC(=O)N(N(C)C)C(C#N)(C#N)C1(C#N)C#N` (centres undefined): the growth inhibition in assay [1] was 24.4%; in assay [2] it was 30.6%; in assay [3], 11.2%; in assay [4], 17.5%; in assay [5], 0.8%; in assay [6], 80.5% (active).
On to `NC1N=C(c2ccc(Cl)cc2)C2=C(N1)c1ccccc1CC2` (centres undefined), for which the growth inhibition in assay [1] was -7.1%; in assay [2] it was 0.9%; in assay [3] it was -0.75%; in assay [4], 8.05%; in assay [5], 18.9%; in assay [6], -50.7%.
Take `CCC(C)C1(O)OC2CC3(C)OC(=CC3=O)/C(C)=C\C3OC(=O)C1(C)C32` (centres undefined): the growth inhibition was 7.65% in assay [1]; -31.2% in assay [2]; 37.5% in assay [3]; 6.4% in assay [4]; -20.1% in assay [5]; -35.9% in assay [6].
With `CN(C)c1ccc(/C=N/n2c(-c3ccccc3)nc3ccccc3c2=O)cc1`, the growth inhibition was 14.3% in assay [1]; 14.2% in assay [2]; 43.8% in assay [3]; 13.4% in assay [4]; 50.8% in assay [5]; -41% in assay [6].
Turning to `Clc1c(Cl)c(Cl)c2nn(C3CCCO3)nc2c1Cl` (centres undefined), the growth inhibition is 15.3% in assay [1]; 3.2% in assay [2]; -5.9% in assay [3]; -17.1% in assay [4]; 12.1% in assay [5]; -45.6% in assay [6].
Consider `Cn1c2c(c3ccccc3c1=O)C(=O)c1ccccc1-2`, for which the growth inhibition in assay [1] was 43%; in assay [2], -14.2%; in assay [3], 9.3%; in assay [4], 26.1%; in assay [5] it was 7.7%; in assay [6] it was -23.7%.
As for `COC(=O)C(=O)C(C(=O)C(=O)Nc1nc2ccc(C)cc2s1)c1nc2ccc([N+](=O)[O-])cc2[nH]c1=O` (centres undefined), the growth inhibition is 56.1% in assay [1]; 15.4% in assay [2]; 22.1% in assay [3]; -30.6% in assay [4]; 26.1% in assay [5]; 20.2% in assay [6].
Consider `Cc1ccc(F)cc1NC(=O)O/N=C(\Cl)C(C)C`, for which the growth inhibition in assay [1] was -17.9%; in assay [2] it was -31.9%; in assay [3] it was -5.7%; in assay [4] it was 3.85%; in assay [5] it was 4.85%; in assay [6], 55.6%.
For the compound `O=C(Cc1nc2ccc(C(=O)c3ccccc3)cc2[nH]c1=O)C(=O)Nc1ccccc1[N+](=O)[O-]`, the growth inhibition was 2.75% in assay [1]; -15.6% in assay [2]; 7.75% in assay [3]; 9.35% in assay [4]; 6.15% in assay [5]; 12.3% in assay [6].
Consider `COC(=O)C(C(=O)C(=O)Nc1c(C)cccc1C(C)(C)C)c1nc2ccc(Cl)cc2[nH]c1=O` (centres undefined), for which the growth inhibition is -7.9% in assay [1]; -26.9% in assay [2]; -2.25% in assay [3]; 16.9% in assay [4]; -3.5% in assay [5]; 12.7% in assay [6].
